Source: PubChem
Shh pathway inh: Sonic Hedgehog pathway inhibition | Shh-LIGHT2 Gli-luciferase reporter, 30 h | inhibition, % (no concentration beside the values) | actives 2.1% (n = 22,000) | AID 2313;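 active means mean inhibition across valid replicates above about 65%, limit read from the data; inconclusive means mean under the limit, yet half or more replicates past it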;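 further: pathway switched on by Shh-conditioned medium diluted 1 in 25 in low serum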
NOMO-1 viab: STK33 inhibitor candidate reducing NOMO-1 cell viability; inhibition, % (concentration not given with the values); actives 7.5% (n = 37,000); NOMO-1 AML viability, CellTiter-Glo luminescence, 72 h; in the data active means inhibition above about 80%; inconclusive means no clear call, values can overlap the other calls
MITF inh: MITF inhibition | TRPM1 promoter luciferase, luminescence, 24 h | inhibition, % (test concentration not listed) | actives 0.28% (n = 37,000); in the data active means inhibition above about 85%; inconclusive means no clear call, values can overlap the other calls; inactive means below about 68%;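 further: human melanocyte line stably carrying TRPM1 promoter luciferase reporter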
Of the large screens only hits and unclear results are named; the others gave an inactive call. A selection: hits, their analogues and other compounds. The true share with any hit is near 7.9%.

Cn1cnnc1Sc1cc(C#N)c(C#N)cc1Sc1nncn1C	none
O=C(O)C1CCCCC1C(=O)Nc1ccc(C(=O)N2CCCCC2)c(Cl)c1 (stereo not given)	none (no result: Shh pathway inh)
C[C@H]1CN([C@@H](C)CO)C(=O)Cc2cc(NC(=O)Nc3ccc(F)cc3)ccc2O[C@@H]1CN(C)Cc1ccc(C(=O)Nc2ccccc2N)cc1	none (no result: Shh pathway inh)
C[C@@H]1CN([C@H](C)CO)C(=O)Cc2cc(NC(=O)Nc3cccc4ccccc34)ccc2O[C@H]1CN(C)Cc1ccc(C(=O)O)cc1	none
C[C@H]1CN([C@@H](C)CO)C(=O)Cc2cc(NC(=O)CCCN(C)C)ccc2O[C@@H]1CN(C)Cc1ccc(Oc2ccccc2)cc1	none
CC(C)(O)C#Cc1ccccc1C(=O)NC(Cc1c[nH]c2ccccc12)C(=O)O (stereo not given)	none (no result: Shh pathway inh)
O=C(/C=C/Sc1ccc(Cl)cc1)c1ccccc1	NOMO-1 viab 123
C[C@H]1CN([C@@H](C)CO)C(=O)c2cc(NC(=O)Cn3cnnn3)ccc2O[C@H]1CN(C)Cc1ccc(-c2ccccc2)cc1	none
CCC(Sc1nnc(N)s1)C(=O)Nc1sc2c(c1C#N)CCCC2 (stereo not given)	none (no result: Shh pathway inh)
C[C@@H]1CN([C@@H](C)CO)C(=O)c2cccc(NC(=O)c3ccc(-c4nccs4)cc3)c2O[C@H]1CN(C)Cc1ccc2c(c1)OCO2	NOMO-1 viab 103.0
CC1=CC(C)(C)N2C(=O)C(=O)c3cc(OC(=O)CN4C(=O)c5ccccc5C4=O)cc1c32	NOMO-1 viab 115.4 (no result: Shh pathway inh)
C[C@H](CO)N1C[C@H](C)[C@H](CN(C)C(=O)Nc2ccc3c(c2)OCO3)Oc2ccc(NC(=O)Nc3ccc(C(F)(F)F)cc3)cc2C1=O	NOMO-1 viab 99.0
Cc1cccc(NC(=O)CNS(=O)(=O)c2ccc(Br)cc2)c1C	none (no result: Shh pathway inh)
O=c1cc(-c2ccccc2)nc2nc(NCc3cccc([N+](=O)[O-])c3)[nH]n12	none (no result: Shh pathway inh)
COc1ccc(NC(=O)Nc2cccc3c2O[C@H](CN(C)Cc2ccccc2)[C@H](C)CN([C@@H](C)CO)C3=O)cc1	none
COc1ccc(NC(=O)Nc2cccc3c2O[C@@H](CN(C)Cc2ccc4c(c2)OCO4)[C@H](C)CN([C@@H](C)CO)C3=O)cc1	NOMO-1 viab 114.7
C[C@@H]1CN([C@H](C)CO)C(=O)Cc2cc(NC(=O)CCCCCC(=O)Nc3ccccc3N)ccc2O[C@@H]1CN(C)C	none (no result: Shh pathway inh)
CC(=O)OCC(=O)[C@@]1(O)[C@H](C)C[C@H]2[C@@H]3CCC4=CC(=O)C=C[C@]4(C)[C@@]3(F)[C@@H](O)C[C@@]21C	Shh pathway inh 82
C[C@H]1CN([C@@H](C)CO)C(=O)Cc2cc(NC(=O)NC3CCCCC3)ccc2O[C@H]1CN(C)Cc1ccc(C(F)(F)F)cc1	none
COc1ccc(NC(=O)Nc2ccc3c(c2)CC(=O)N([C@@H](C)CO)C[C@H](C)[C@@H](CN(C)Cc2ccc(Cl)c(Cl)c2)O3)cc1	none
CC(C)c1ccccc1NC(=O)CSc1nc(-c2ccccc2)cc(=O)[nH]1	none (no result: Shh pathway inh)
Cc1ccc(NC(=O)CCC(=O)c2ccc(Oc3ccccc3)cc2)cc1	none (no result: Shh pathway inh)
Cc1cc(Cl)ccc1OCCNS(=O)(=O)c1cc([N+](=O)[O-])ccc1C	none (no result: Shh pathway inh)
C[C@H](CO)N1C[C@H](C)[C@H](CN(C)Cc2ccc(Cl)c(Cl)c2)Oc2ccc(NC(=O)Nc3ccc(F)cc3)cc2CC1=O	none
C[C@H](CO)N1C[C@H](C)[C@H](CN(C)CC2CC2)Oc2ccc(NC(=O)CCCCCC(=O)Nc3ccccc3N)cc2CC1=O	NOMO-1 viab 140 (no result: Shh pathway inh)
C[C@@H]1CN([C@H](C)CO)C(=O)Cc2cc(NC(=O)CCCCCC(=O)Nc3ccccc3N)ccc2O[C@@H]1CN(C)Cc1ccc(Oc2ccccc2)cc1	NOMO-1 viab 128 (no result: Shh pathway inh)
CN1CCCC(CC2c3ccccc3Sc3ccccc32)C1 (stereo not given)	none
C[C@@H]1CN([C@H](C)CO)C(=O)Cc2cc(NC(=O)Nc3cccc4ccccc34)ccc2O[C@H]1CN(C)Cc1ccc(C(F)(F)F)cc1	NOMO-1 viab 105.4
C[C@@H]1CN([C@@H](C)CO)C(=O)c2cccc(NC(=O)Nc3ccc4c(c3)OCO4)c2O[C@H]1CN(C)Cc1ccc(C(F)(F)F)cc1	NOMO-1 viab 108.7
COc1cc(S(=O)(=O)Nc2ccncc2)c(OC)cc1Cl	none (no result: Shh pathway inh)
O=C(CSc1ncnc2sc(-c3ccccc3)cc12)Nc1ccccc1Cl	NOMO-1 viab inconclusive (no result: Shh pathway inh)
C[C@H](CO)N1C[C@H](C)[C@H](CN(C)Cc2ccncc2)Oc2c(NC(=O)Nc3ccc(C(F)(F)F)cc3)cccc2C1=O	none
CCc1c(O)cc(OC)c2c1O[C@H](C)CC2=O	none
C[C@@H]1CN([C@@H](C)CO)C(=O)Cc2cc(NS(=O)(=O)c3ccc(Cl)cc3)ccc2O[C@@H]1CN(C)Cc1ccc(Cl)c(Cl)c1	NOMO-1 viab 124
COc1ccc(CN(C)C[C@@H]2Oc3c(NC(=O)Nc4ccc(F)cc4)cccc3C(=O)N([C@@H](C)CO)C[C@@H]2C)cc1	none
C[C@H](CO)N1C[C@H](C)[C@H](CN(C)S(=O)(=O)c2ccc(Cl)cc2)Oc2ccc(NC(=O)Nc3ccc(C(F)(F)F)cc3)cc2CC1=O	Shh pathway inh 72, NOMO-1 viab 134
N#Cc1c(-c2ccccc2Cl)cc(C2CC2)nc1N	none
CC(=O)Nc1nonc1-c1nc2ccccc2n1Cc1ccccc1Br	NOMO-1 viab 115.0 (no result: Shh pathway inh)
C[C@H]1CN([C@@H](C)CO)C(=O)c2cccc(NC(=O)Nc3ccc(F)cc3)c2O[C@@H]1CN(C)Cc1ccc(C(=O)O)cc1	none
C[C@@H]1CN([C@H](C)CO)C(=O)c2cccc(NC(=O)Nc3ccc(C(F)(F)F)cc3)c2O[C@H]1CN(C)C(=O)Nc1ccc(C(F)(F)F)cc1	NOMO-1 viab inconclusive
COc1cccc(NC(=O)CSc2nnc(-c3ccccc3O)n2-c2ccccc2)c1	none (no result: Shh pathway inh)
COc1ccc(NC(=O)Nc2cccc3c2O[C@@H](CN(C)Cc2ccccc2)[C@H](C)CN([C@@H](C)CO)C3=O)cc1	NOMO-1 viab 93
O=C(NCc1cccnc1)c1cnn2c1NC(c1ccccc1)CC2C(F)(F)F (stereo not given)	none (no result: Shh pathway inh)
Cc1noc(C)c1NC(=O)N(C)C[C@H]1Oc2ccc(NC(=O)CCN3CCOCC3)cc2CC(=O)N([C@@H](C)CO)C[C@H]1C	Shh pathway inh 67
COc1ccc(C(=O)NCc2ccc(C#N)cc2)cc1OC	none
C=C1[C@@H]2CC[C@H]3[C@@]4(C)C(C[C@H](OC(=O)[C@]5(C)O[C@@H]5C)[C@]3(C2)[C@@H]1OC(C)=O)[C@](C)(C(=O)OC)CC[C@H]4OC(C)=O (stereo not given in full)	NOMO-1 viab 88
C[C@H]1CN([C@@H](C)CO)C(=O)c2cccc(NS(=O)(=O)c3ccc(F)cc3)c2O[C@H]1CN(C)S(=O)(=O)c1ccc(F)cc1	none
C[C@@H]1CN([C@H](C)CO)C(=O)Cc2cc(NC(=O)C3CC3)ccc2O[C@@H]1CN(C)S(=O)(=O)c1ccccc1	none (no result: Shh pathway inh)
Cc1cc(C)c(C#N)c(SCC(=O)c2cc3ccccc3oc2=O)n1	none (no result: Shh pathway inh)
Cc1[nH]c2ccccc2c1C(=O)CSc1nc2sc(C)c(C)c2c(=O)n1-c1ccccc1	NOMO-1 viab 100 (no result: Shh pathway inh)
O=C(CCCN1C(=O)c2ccccc2C1=O)Nc1ccc(Cl)cc1	none (no result: Shh pathway inh)
CC(=O)O[C@@H]1C[C@@H](C)[C@](O)(CCC2=CC(=O)OC2)[C@@]2(C)CCCC(C)(C)C12 (stereo not given in full)	NOMO-1 viab 104.4
O=C(CSc1nc(-c2ccccc2)c2cc(Cl)ccc2n1)N1N=CCC1c1ccccc1 (stereo not given)	none (no result: Shh pathway inh)
